# Screening data: PubChem, National Center for Advancing Translational Sciences (NCATS)
# LmPK inhibitor – qHTS Assay for Inhibitors of Leishmania Mexicana Pyruvate Kinase (LmPK) | purified LmPK, Kinase-Glo ATP luminescence, 1 h | Potency, µM (top dose mostly 57.5 µM), usual class: inhibitors | hit rate 0.37% among 290,000
# Target sequence (Q27686 whole entry, looked up): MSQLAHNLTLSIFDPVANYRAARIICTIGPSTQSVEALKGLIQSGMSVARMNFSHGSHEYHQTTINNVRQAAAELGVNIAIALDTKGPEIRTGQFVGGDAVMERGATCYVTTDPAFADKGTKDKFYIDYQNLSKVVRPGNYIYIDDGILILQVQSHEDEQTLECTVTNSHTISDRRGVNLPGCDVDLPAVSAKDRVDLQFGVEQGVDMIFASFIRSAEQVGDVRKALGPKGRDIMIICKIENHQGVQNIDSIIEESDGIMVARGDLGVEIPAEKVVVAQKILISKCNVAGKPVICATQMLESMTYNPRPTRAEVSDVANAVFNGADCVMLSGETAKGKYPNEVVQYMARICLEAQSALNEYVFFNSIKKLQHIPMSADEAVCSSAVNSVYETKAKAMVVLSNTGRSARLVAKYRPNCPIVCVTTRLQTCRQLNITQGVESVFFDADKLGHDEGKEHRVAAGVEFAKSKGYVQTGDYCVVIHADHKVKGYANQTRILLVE
#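 Purified LmPK (0.1 nM) with 0.5 mM PEP and 0.1 mM ADP in imidazole buffer pH 7.2 with MgCl2/KCl, 1 h at room temperature. ATP formed was read by luciferase luminescence and normalized to no-enzyme and uninhibited controls.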
# Tb PYK inh – qHTS of Trypanosoma Brucei Inhibitors. pyruvate kinase (Trypanosoma brucei), Q57TT1. TbPYK enzyme, Kinase-Glo Plus ATP luminescence, 45 min. Potency, µM (top dose mostly 76.8 µM), actives largely listed as inhibitors. hit rate 0.12% among 410,000. AID 624173, 2012; also: nearly all actives have a fitted effect of over 50% in size
#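 Screened from lowest to highest concentration, compounds were pinned into TbPYK/substrate mixtures, and ADP (130 uM final) was added. Plates sat at room temperature for 45 min prior to Kinase-Glo Plus detection by luminescence.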
# VACV mCherry inh – qHTS for Stage-Specific Inhibitors of Vaccinia Orthopoxvirus: mCherry Reporter Primary qHTS; Potency, µM (series often up to 36.5 µM), hits mostly inhibitors; hit rate 0.63% among 310,000; Vaccinia virus mCherry reporter infection, fluorescence; calls by dose curve; tested in A549 cells; also: nearly all actives have a fitted effect of over 35% in size
# VACV Venus inh – qHTS for Stage-Specific Inhibitors of Vaccinia Orthopoxvirus: Venus Reporter Primary qHTS. Vaccinia virus Venus reporter expression, fluorescence. hit rate 0.46% among 330,000. Potency, µM (doses to about 36.5 µM), actives largely listed as inhibitors; calls by dose curve; tested in A549 cells; also: nearly all actives have a fitted effect of over 30% in size
# HCMV antiviral – qHTS Assay for inhibitors of the human cytomegalovirus (HCMV) | HFF cells, HCMV-luciferase reporter, 72 h; active compounds read low | activity change, negative = inhibition, % at 57.5 µM | hit rate 4.5% among 410,000 | AID 1259415, 2018; in the data active = activity change below about -60%; inconclusive = no clear call, values can overlap the other calls; inactive = above about -39%
#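 After 16 h attachment at 37C, HFF cells received test compound and HCMV-luciferase (1 PFU/cell); reporter luminescence read 72 h later, data normalized against buffer-only and known inhibitor Salinomycin.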
# Numbers stand for hits; n = inactive; u = inconclusive; x = not tested or not shown. An excerpt weighted towards active compounds, which were near 5% of everything screened. Unless noted, calls follow the shape of the dose curve; as a rule, active = well fitted curve in the direction sought with a large enough effect; inconclusive = small, poorly fitted or top-dose-only effect, or another doubt; inactive = no such curve, though single readings can be large; an effect the other way counts as inactive or inconclusive.
SMILES,LmPK inhibitor,Tb PYK inh,VACV mCherry inh,VACV Venus inh,HCMV antiviral
COc1cc2nc(NC(=O)c3ccc(S(=O)(=O)N4CCCC4)cc3)sc2cc1OC,x,n,n,n,-62.9
O=C(/C=C/Nc1ccccc1)C(F)(F)F,n,n,n,n,-80
O=C(Nc1ccc2c(c1)OCCO2)c1ccc2nccnc2c1,u,n,n,n,n
COc1ccccc1Oc1coc2c(CN(C)C)c(O)ccc2c1=O,n,n,x,n,n
Cc1ccc(F)cc1NC(=O)CN1CCN(c2ccccn2)CC1,n,n,n,n,n
CC(C)C[C@@H](CN=[N+]=[N-])N1CCN(CC(C)C)CCC1=O,n,n,n,n,n
CC(CCC(=O)O)C1CCC2C3C(=O)C[C@@H]4CC(=O)CC[C@@]4(C)C3CC(=O)[C@]12C (stereo not given in full),x,n,x,x,x
COc1ccc(CC(=O)Nc2ccc(-c3nc4ccccc4s3)cc2Cl)cc1,x,n,n,n,n
C[C@H](O)[C@@H]1CN2CCc3c([nH]c4ccc(-c5ccc6c(c5)OCO6)cc34)[C@@H]2C[C@@H]1N(C)C(=O)Nc1ccc(F)cc1,x,n,u,u,-102.3
COc1ccc2c(c1)-c1nc(NC(=O)c3cc(Cl)ccc3OC)sc1CC2,x,n,10µM,10µM,u
CCOC(=O)[C@@H]1[C@H]2COc3ccccc3[C@@H]2N2C(=O)N(c3ccc(Br)cc3)C(=O)[C@@]12C,x,n,n,n,n
Cc1ccccc1-c1nnc(C2CCN(S(=O)(=O)c3ccc(Cl)cc3)CC2)o1,x,n,n,n,-104
CC(C)CC(=NNC(=O)c1ccncc1)c1cc(Cl)ccc1O,x,n,5.6µM,u,-97
CC(C)CN(C(=O)Cn1c(C(F)(F)F)nc2ccccc21)C1CCS(=O)(=O)C1 (stereo not given),x,n,n,n,n
CC(N)Cc1ccc2c(c1)OCO2 (stereo not given),x,n,x,x,x
O=C(Nc1cccc(-c2nc3ncccc3o2)c1)c1ccc(-c2cccc(Cl)c2Cl)o1,x,n,u,n,-91.5
C#CC[N+]1(CC#Cc2ccccc2)CCCCC1,n,n,n,n,n
FC(F)Sc1ccc(-n2cc(-c3ccccc3)[n+]3c2CCC3)cc1,n,n,n,n,n
CC(C)NC(=O)CSc1nc(-c2cccs2)cc(-c2ccccc2)c1C#N,n,n,x,x,n
COc1ccc(NC(=O)c2cc3c(Cl)nc4ccccc4c3s2)cc1OC,n,n,n,n,-83
CC(C)CNS(=O)(=O)c1ccc(S(=O)(=O)N2CCN(C3CCCC3)CC2)cc1,n,n,n,n,-101
CSCCC1NC(=O)C(C(C)=NNC(N)=O)=C1O (stereo not given),x,n,n,n,n
COc1ccc(Cl)cc1NC(=O)c1cnc2n(c1=O)CCS2,n,n,2.2µM,u,n
CCCOc1cccc(C(=O)Nc2cccc(NC(=O)c3ccc(Cl)cc3Cl)c2)c1,x,n,n,n,n
NS(=O)(=O)c1ccc(CCNCC(=O)N2CCC(Cc3ccccc3)CC2)cc1,n,n,n,n,-61.2
SMILES,LmPK inhibitor,Tb PYK inh,VACV mCherry inh,VACV Venus inh,HCMV antiviral
CCCCOc1ccc(S(=O)(=O)NCc2csc(C)n2)cc1,n,n,u,n,-66.6
CC(C)(C)c1ccc(-c2noc(CCC(=O)NCC3CCCO3)n2)cc1 (stereo not given),n,n,x,x,-72
CCOC(=O)c1c(NC(C)=O)sc2c(OCC(O)CN(CC)CC)c(Br)ccc12 (stereo not given),n,n,n,n,-101.2
Cc1ccc(S(=O)(=O)N2CCCCC2)cc1NC(=O)c1ccc2c(=O)n3c(nc2c1)CCCCC3,n,x,x,x,n
CCN1CCN(c2cc(C)c3cc(NC(=O)/C=C/c4ccc(C)cc4)ccc3n2)CC1,x,n,n,n,n
O=S(=O)(c1ccccc1)N1CCC(O)(CSc2ccc(F)cc2)CC1,n,n,u,u,-86
COc1ccc2c(c1)-c1nc(NC(=O)c3ccc(Cl)cc3)sc1CC2,x,n,u,u,u
